{"source": "ChEMBL document CHEMBL4513216", "about": "“Probing the Open Global Health Chemical Diversity Library for Multistage-Active Starting Points for Next-Generation Antimalarials” (ACS Infect Dis, 2020)", "note": "The campaign covered roughly 65,000 compounds. About 2,100 (3.2%) showed an effect of 50% or more. The median lay at about -52%. The entries come from a sample that favours strong results as a whole."}
{"test_system": "Plasmodium falciparum", "assay": "Screen against P. falciparum Asexual Blood Stage (ABS), at 5uM", "type": "functional, Dd2", "settings": "tested at 5 uM", "units": {"INHIBITION": "%"}}
{"smiles": "CN(C)C1(CNC(=O)C2CCCN2Cc2ccc(F)cc2)CCOCC1", "note": "(stereo not drawn)", "INHIBITION": 68.7}
{"smiles": "CC(CNC(=O)c1ccc(Cl)cc1F)N1CCCC1", "note": "(stereo not drawn)", "INHIBITION": -2.96}
{"smiles": "Cc1cnccc1-c1cnn(CCNC(=O)c2ccccn2)c1C1CC1", "INHIBITION": 40.2}
{"smiles": "O=C(NCCc1cccnc1)c1cn(CCN2CCNCC2)nn1", "INHIBITION": -75.5}
{"smiles": "CCc1nccn1C1CCCN(C(=O)c2cnn3cccnc23)C1", "note": "(stereo not drawn)", "INHIBITION": -64}
{"smiles": "COc1ncc(NCc2ccc(Cl)c(Cl)c2)cc1C(N)=O", "INHIBITION": -14}
{"smiles": "Cc1nonc1CN(C)c1nc(-c2cccnc2)nc2c1CCNC2", "INHIBITION": 69.5}
{"smiles": "COc1ccc(-c2csc3c2c(N)nc(=O)n3CCN(C)C)cc1", "INHIBITION": -27.7}
{"smiles": "Cc1nc(-c2ccc(F)cc2)cc(C2CCNCC2)n1", "INHIBITION": -33.4}
{"smiles": "CN1CCCn2c(nc(CNS(=O)(=O)C3CC3)cc2=O)C1", "INHIBITION": -41.3}
{"smiles": "CCn1cc(S(=O)(=O)N2CCC(C)Sc3ccccc32)cn1", "note": "(stereo not drawn)", "INHIBITION": -0.433}
{"smiles": "Cc1ccc(CC(=O)NCC(O)c2cccc(C(F)(F)F)c2)cn1", "note": "(stereo not drawn)", "INHIBITION": -58.1}
{"smiles": "Cn1cc(CCNCc2cc(Cl)c3c(c2)OCCO3)cn1", "INHIBITION": -26.6}
{"smiles": "CN(CCc1ccccc1)Cc1c(C2CCNCC2)[nH]c2ncccc12", "INHIBITION": 54.6}
{"smiles": "CS(=O)(=O)NCCCN1CCCC1c1ccsc1", "note": "(stereo not drawn)", "INHIBITION": -73.1}
{"smiles": "Cc1cnn(CC(C)NCc2ccc(OCc3cccnc3)cc2)c1", "note": "(stereo not drawn)", "INHIBITION": 36.7}
{"smiles": "CN1CCCN(c2nccc(-c3cncnc3C3CCCCC3)n2)CC1", "INHIBITION": 61.6}
{"smiles": "CCCOCCN1CCC2(CC1)CC(=O)N(Cc1cc(F)cc(F)c1)C2", "INHIBITION": 38.7}
{"smiles": "O=S1(=O)CCC(CNS(=O)(=O)N2CCc3ccccc3C2)C1", "note": "(stereo not drawn)", "INHIBITION": -114}
{"smiles": "CN(C)Cc1ccc(C(=O)N2CCCC(COc3ccc(F)cc3)C2)o1", "note": "(stereo not drawn)", "INHIBITION": 17.1}
{"smiles": "CC(=O)N1CC[C@@]2(O)CCCC[C@H]2[C@@H]1c1ccc2c(c1)OCO2", "INHIBITION": -87.3}
{"smiles": "CC(=O)N(Cc1noc(C)n1)C1CCN(Cc2cnc(C)s2)C1", "note": "(stereo not drawn)", "INHIBITION": -55.6}
{"smiles": "Cc1nc(C(=O)N(C)CC2CCCO2)nn1-c1ccccc1C(C)C", "note": "(stereo not drawn)", "INHIBITION": -143}
{"smiles": "CCc1ccccc1Nc1noc2c1CN(C(=O)C1CCCO1)CC2", "note": "(stereo not drawn)", "INHIBITION": 68.6}
{"smiles": "CCOC(=O)Cc1n[nH]c(-c2cncc(Br)c2)n1", "INHIBITION": -109}
{"smiles": "Cc1noc(C2CCN(C(=O)c3ccc(N(C)C)nc3)CC2)n1", "INHIBITION": -27}
{"smiles": "CC(C)Nc1nc(-c2ccccc2)nc2c1CCN(C(=O)C1CC1)CC2", "INHIBITION": 27.8}
{"smiles": "O=C(C1CCCCC1)N1CCC2(CCCN2CC2CC2)CC1", "INHIBITION": -19.9}
{"smiles": "CN(C)c1cc2c(nn1)CCN(C(=O)c1ccc(-n3cccn3)nc1)C2", "INHIBITION": -129}
{"smiles": "COc1cc(F)ccc1-c1ncccc1NC(=O)C(C)C", "INHIBITION": -81.8}
{"smiles": "CCN(C1CCN(Cc2ncc(C(C)(C)C)o2)CC1)S(C)(=O)=O", "INHIBITION": -26.2}
{"smiles": "CN1CCCC(c2nccnc2-c2cccc(C(F)(F)F)c2)C1", "note": "(stereo not drawn)", "INHIBITION": 68.7}
{"smiles": "CC1c2ncc(Cn3cccn3)n2CCN1Cc1ccccn1", "note": "(stereo not drawn)", "INHIBITION": -88.5}
{"smiles": "O=S1(=O)CCC(CNc2cc(-c3ccccc3)nc3ccnn23)C1", "note": "(stereo not drawn)", "INHIBITION": -47.3}
{"smiles": "COc1ccc(CN2C[C@H]3CN(Cc4ccncc4)C(=O)[C@H]3C2)cc1", "INHIBITION": -22.1}
{"smiles": "O=c1ccc2c([nH]1)CCC(NCc1ccc3c(c1)OCO3)C2", "note": "(stereo not drawn)", "INHIBITION": -104}
{"smiles": "CN1CCO[C@@H]2CN(S(=O)(=O)c3ccccc3)CC[C@@H]2C1", "INHIBITION": 33.8}
{"smiles": "Cc1cc(C2CCCN(CCc3ccc4c(c3)CCO4)C2)n[nH]1", "note": "(stereo not drawn)", "INHIBITION": -25.4}
{"smiles": "CO[C@@H]1CCN(Cc2ccoc2)[C@H]1Cc1ccccc1", "INHIBITION": 61.4}
{"smiles": "O=C(NC1CCNCC1)C1(N2CCCCC2)Cc2ccccc2C1", "INHIBITION": 62.9}
{"smiles": "CC(OCC1CC1)C(=O)Nc1ncn(CC(=O)N2CCCCCC2)n1", "note": "(stereo not drawn)", "INHIBITION": 36.5}
{"smiles": "COCC1Cn2nnc(-c3cnn(C)c3)c2CN1Cc1ccc(C)s1", "note": "(stereo not drawn)", "INHIBITION": -9.62}
{"smiles": "c1ccc(CN2CCc3ncnc(-c4cccnc4)c3CC2)nc1", "INHIBITION": -71.1}
{"smiles": "O=C(c1ccco1)N1CCCC(c2cc(C(F)(F)F)n3ncnc3n2)C1", "note": "(stereo not drawn)", "INHIBITION": 4.5}
{"smiles": "COCCN1CCN(Cc2csc(-c3cnn(C)c3)n2)CC1", "INHIBITION": -30.6}
{"smiles": "O=C(NC1CCCC1)O[C@H]1COCCN(c2nc3ccccc3o2)C1", "INHIBITION": -59.6}
{"smiles": "Cc1ccc(CN2CCCC3(CCN(Cc4ccoc4)CC3)C2)cc1", "INHIBITION": 79.8}
{"smiles": "CN1CCOC(CNCCOc2cccc(C#N)c2)C1", "note": "(stereo not drawn)", "INHIBITION": -70.4}
{"smiles": "CCc1cnc2c(c1Nc1ccc(C)c(F)c1)c(=O)n(C)c(=O)n2C", "INHIBITION": 41.1}
{"smiles": "CC(C)CNC(=O)C1(Cc2ccccc2-c2ccccc2)CCNC1", "note": "(stereo not drawn)", "INHIBITION": 52}
{"smiles": "COCCN1CCN(CC2CCCCO2)CC1", "note": "(stereo not drawn)", "INHIBITION": -67.3}
{"smiles": "Cc1cc(C)n(CC2CCCN2C(=O)c2cn[nH]c2C)n1", "note": "(stereo not drawn)", "INHIBITION": -90}
{"smiles": "C=Cn1ncc(CN2C[C@@H]3C[C@@H](O)CN3C[C@@H]2Cc2ccccc2)c1C", "INHIBITION": -7.65}
